Here are results for eight sequences from paper PMC7862700, “An all-to-all approach to the identification of sequence-specific readers for epigenetic DNA modifications on cytosine”.

What all share (experiment): DAPPL (digital affinity profiling via proximity ligation, sequencing); 10 mM Tris-HCl pH 7.5, 50 mM NaCl, 1 mM DTT, 4% glycerol, room temperature, 30 min; GST-TFs on glutathione beads, 16-mer random dsDNA library, 0.1% formaldehyde crosslink after washing; high values mean tight binding
Conditions in all cases: protein: recombinant; tags: N-terminal GST; dsDNA, one strand shown

In one test the target is T1, FLI1 (Homo sapiens, UniProt Q01543 1-452).
T1 sequence: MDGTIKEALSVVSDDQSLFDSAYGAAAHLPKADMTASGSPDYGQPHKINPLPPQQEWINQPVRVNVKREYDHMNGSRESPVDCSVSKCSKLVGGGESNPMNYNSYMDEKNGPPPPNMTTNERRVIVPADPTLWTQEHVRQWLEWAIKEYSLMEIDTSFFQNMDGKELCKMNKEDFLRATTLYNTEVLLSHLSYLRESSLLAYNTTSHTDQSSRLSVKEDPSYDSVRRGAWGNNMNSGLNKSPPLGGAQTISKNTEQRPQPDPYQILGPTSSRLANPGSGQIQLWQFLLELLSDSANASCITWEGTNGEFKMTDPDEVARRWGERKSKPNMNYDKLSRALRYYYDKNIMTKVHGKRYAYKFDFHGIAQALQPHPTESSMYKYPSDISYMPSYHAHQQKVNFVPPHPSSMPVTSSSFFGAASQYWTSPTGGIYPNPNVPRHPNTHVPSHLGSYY
The procedure, abridged: (§1)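 Human transcription factors carrying a GST fusion were produced in yeast, bound to glutathione beads, tagged with DNA barcodes and pooled together with a tag-only sample. Each pool was held with 200 nmole of a random double-stranded 16-mer DNA library in Tris/NaCl/DTT/glycerol buffer for 30 min at room temperature, then washed, crosslinked in 0.1% formaldehyde, proximity-ligated with BsaI/T4 ligase (1 h, 37 °C), PCR-amplified and sequenced on an Illumina NextSeq500. Binding signal is the read frequency of each hexamer for a given factor divided by its frequency in the tag-only sample.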

Another test has as its target T2, ELK1 (Homo sapiens, UniProt P19419 1-428).
T2 sequence: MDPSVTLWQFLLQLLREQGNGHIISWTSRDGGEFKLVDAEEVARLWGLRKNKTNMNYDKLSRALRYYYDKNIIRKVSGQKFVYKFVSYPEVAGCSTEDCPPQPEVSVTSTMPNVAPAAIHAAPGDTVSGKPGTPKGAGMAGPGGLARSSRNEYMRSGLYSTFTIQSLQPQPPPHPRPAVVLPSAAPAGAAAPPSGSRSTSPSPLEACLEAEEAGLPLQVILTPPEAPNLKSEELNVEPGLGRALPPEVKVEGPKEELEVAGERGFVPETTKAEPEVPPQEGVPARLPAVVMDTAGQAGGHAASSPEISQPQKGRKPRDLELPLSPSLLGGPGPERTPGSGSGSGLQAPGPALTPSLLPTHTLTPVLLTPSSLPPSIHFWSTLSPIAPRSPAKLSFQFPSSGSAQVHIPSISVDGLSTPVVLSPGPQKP
The method, boiled down:
as §1

In another test the target is T3, GABPA (Homo sapiens, UniProt Q06546 1-454).
T3 sequence: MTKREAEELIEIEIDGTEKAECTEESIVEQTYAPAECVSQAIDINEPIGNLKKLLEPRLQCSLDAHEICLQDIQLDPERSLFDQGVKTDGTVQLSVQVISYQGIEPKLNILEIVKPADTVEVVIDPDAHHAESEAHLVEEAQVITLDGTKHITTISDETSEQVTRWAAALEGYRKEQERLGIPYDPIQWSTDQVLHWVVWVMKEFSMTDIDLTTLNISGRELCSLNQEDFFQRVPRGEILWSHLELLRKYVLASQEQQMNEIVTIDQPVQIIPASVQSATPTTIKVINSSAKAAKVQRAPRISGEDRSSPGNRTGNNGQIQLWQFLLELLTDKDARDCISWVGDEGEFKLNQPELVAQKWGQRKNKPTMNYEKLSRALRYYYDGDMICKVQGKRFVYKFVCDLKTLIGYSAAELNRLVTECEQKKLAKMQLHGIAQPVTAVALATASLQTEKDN
The method, boiled down:
as §1

The target of the next test is T4, ERG (Homo sapiens, UniProt P11308 1-479).
T4 sequence: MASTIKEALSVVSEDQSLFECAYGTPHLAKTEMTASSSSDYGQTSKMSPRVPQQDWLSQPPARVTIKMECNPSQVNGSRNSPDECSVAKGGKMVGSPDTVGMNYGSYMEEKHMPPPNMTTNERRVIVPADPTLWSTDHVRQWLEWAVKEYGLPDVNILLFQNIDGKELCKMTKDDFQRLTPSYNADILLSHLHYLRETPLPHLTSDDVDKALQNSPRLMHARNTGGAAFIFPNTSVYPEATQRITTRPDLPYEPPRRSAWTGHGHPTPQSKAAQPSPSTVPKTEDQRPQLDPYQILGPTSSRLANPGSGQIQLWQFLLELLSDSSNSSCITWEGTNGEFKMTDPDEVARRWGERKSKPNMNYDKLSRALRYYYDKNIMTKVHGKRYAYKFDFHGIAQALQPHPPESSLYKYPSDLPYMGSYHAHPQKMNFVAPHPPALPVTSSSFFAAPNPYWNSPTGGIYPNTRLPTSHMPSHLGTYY
The procedure, abridged:
as §1

The target of another test is ELF1 (Homo sapiens, UniProt P32519 1-619). The procedure, abridged:
as §1

A further test concerns the target T5, EHF (Homo sapiens, UniProt Q9NZC4 1-300).
T5 sequence: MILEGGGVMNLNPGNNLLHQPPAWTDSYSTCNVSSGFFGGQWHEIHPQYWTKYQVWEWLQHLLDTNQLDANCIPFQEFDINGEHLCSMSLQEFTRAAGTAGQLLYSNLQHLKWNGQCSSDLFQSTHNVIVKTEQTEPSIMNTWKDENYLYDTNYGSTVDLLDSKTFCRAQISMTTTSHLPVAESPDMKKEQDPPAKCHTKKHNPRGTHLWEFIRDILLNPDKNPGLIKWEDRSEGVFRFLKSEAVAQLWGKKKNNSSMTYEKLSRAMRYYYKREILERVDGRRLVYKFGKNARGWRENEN
The procedure, abridged: as §1

For another test, the target named is SPI1 (Homo sapiens, UniProt P17947 1-270). The method, boiled down:
as §1

A further test deals with SPIB (Homo sapiens, UniProt Q01892 1-262). The method, boiled down:
as §1

The next test has as its target T6, ELK3 (Homo sapiens, UniProt P41970 1-407).
T6 sequence: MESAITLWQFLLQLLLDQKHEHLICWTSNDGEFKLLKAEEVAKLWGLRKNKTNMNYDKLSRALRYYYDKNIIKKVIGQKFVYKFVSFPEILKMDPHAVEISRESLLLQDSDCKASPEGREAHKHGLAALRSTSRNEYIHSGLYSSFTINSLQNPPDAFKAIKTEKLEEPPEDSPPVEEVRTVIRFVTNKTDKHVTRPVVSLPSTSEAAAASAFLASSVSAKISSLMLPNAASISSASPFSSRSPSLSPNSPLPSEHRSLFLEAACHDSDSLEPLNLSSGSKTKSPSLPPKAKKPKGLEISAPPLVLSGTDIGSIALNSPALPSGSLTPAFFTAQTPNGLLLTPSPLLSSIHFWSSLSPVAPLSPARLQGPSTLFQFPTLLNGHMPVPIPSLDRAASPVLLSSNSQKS
The procedure, abridged:
as §1

Sequence of ELF1 (P32519 whole entry): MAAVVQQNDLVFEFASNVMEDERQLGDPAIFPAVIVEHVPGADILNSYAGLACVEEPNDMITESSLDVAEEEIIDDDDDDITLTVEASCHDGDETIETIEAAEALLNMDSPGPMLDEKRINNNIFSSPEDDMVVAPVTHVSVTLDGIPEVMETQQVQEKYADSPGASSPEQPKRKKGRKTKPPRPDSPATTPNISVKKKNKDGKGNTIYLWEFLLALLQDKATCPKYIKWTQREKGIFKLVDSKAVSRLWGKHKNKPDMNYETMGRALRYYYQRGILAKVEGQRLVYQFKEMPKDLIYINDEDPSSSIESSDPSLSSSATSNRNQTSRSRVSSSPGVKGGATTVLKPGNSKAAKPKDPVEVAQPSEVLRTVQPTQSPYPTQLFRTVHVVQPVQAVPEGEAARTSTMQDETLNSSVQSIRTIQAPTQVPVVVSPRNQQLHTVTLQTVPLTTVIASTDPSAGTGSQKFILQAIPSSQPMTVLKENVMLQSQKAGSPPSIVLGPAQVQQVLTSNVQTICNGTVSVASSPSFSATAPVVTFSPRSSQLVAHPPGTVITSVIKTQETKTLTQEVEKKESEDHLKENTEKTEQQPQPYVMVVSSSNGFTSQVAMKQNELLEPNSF
Sequence of SPIB (Q01892 whole entry): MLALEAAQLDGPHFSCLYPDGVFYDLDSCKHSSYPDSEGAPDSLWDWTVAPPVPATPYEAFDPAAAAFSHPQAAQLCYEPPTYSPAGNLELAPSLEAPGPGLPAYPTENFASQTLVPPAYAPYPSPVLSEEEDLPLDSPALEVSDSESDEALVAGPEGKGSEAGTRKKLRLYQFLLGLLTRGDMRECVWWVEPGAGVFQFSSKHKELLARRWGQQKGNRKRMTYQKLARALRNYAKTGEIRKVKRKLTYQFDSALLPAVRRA

With ATTTTG, the binding signal is 1.19 fold enrichment (6-mer frequency, TF over GST control) in the test with FLI1; 1.25 fold enrichment (6-mer frequency, TF over GST control) with ELK1; 1.33 fold enrichment (6-mer frequency, TF over GST control) with GABPA; 1.2 fold enrichment (6-mer frequency, TF over GST control) with ERG; 1.28 fold enrichment (6-mer frequency, TF over GST control) with ELF1; 1.3 fold enrichment (6-mer frequency, TF over GST control) with EHF. For the same sequence, the binding signal in the test with SPI1 is 1.31 fold enrichment (6-mer frequency, TF over GST control); in the test with SPIB, 1.28 fold enrichment (6-mer frequency, TF over GST control); with ELK3, 1.14 fold enrichment (6-mer frequency, TF over GST control).

Take TTATCT: the binding signal was 1.37 fold enrichment (6-mer frequency, TF over GST control) in the test with FLI1; 1.2 fold enrichment (6-mer frequency, TF over GST control) with ELK1; 1.41 fold enrichment (6-mer frequency, TF over GST control) with GABPA; 1.15 fold enrichment (6-mer frequency, TF over GST control) with ERG; 1.31 fold enrichment (6-mer frequency, TF over GST control) with ELF1; 1.3 fold enrichment (6-mer frequency, TF over GST control) with EHF. Also, the binding signal was 1.31 fold enrichment (6-mer frequency, TF over GST control) in the test with SPI1; 1.34 fold enrichment (6-mer frequency, TF over GST control) with SPIB; 1.36 fold enrichment (6-mer frequency, TF over GST control) in the test with ELK3.

Consider ATCTCG, for which the binding signal was 1.41 fold enrichment (6-mer frequency, TF over GST control) with FLI1; 1.27 fold enrichment (6-mer frequency, TF over GST control) in the test with ELK1; 1.42 fold enrichment (6-mer frequency, TF over GST control) with GABPA; 1.23 fold enrichment (6-mer frequency, TF over GST control) in the test with ERG; 1.39 fold enrichment (6-mer frequency, TF over GST control) with ELF1; 1.34 fold enrichment (6-mer frequency, TF over GST control) in the test with EHF. The binding signal in the test with SPI1 is 1.37 fold enrichment (6-mer frequency, TF over GST control); in the test with SPIB, 1.26 fold enrichment (6-mer frequency, TF over GST control); with ELK3 it was 1.26 fold enrichment (6-mer frequency, TF over GST control).

Turning to ATCTCC, the binding signal in the test with FLI1 is 1.61 fold enrichment (6-mer frequency, TF over GST control); with ELK1, 1.5 fold enrichment (6-mer frequency, TF over GST control); in the test with GABPA, 1.56 fold enrichment (6-mer frequency, TF over GST control); in the test with ERG, 1.51 fold enrichment (6-mer frequency, TF over GST control); with ELF1, 1.47 fold enrichment (6-mer frequency, TF over GST control); with EHF, 1.6 fold enrichment (6-mer frequency, TF over GST control). Further, the binding signal with SPI1 is 1.37 fold enrichment (6-mer frequency, TF over GST control); with SPIB, 1.49 fold enrichment (6-mer frequency, TF over GST control); with ELK3 it was 1.42 fold enrichment (6-mer frequency, TF over GST control).

Turning to ACTCGT, the binding signal is 1.19 fold enrichment (6-mer frequency, TF over GST control) with FLI1; 1.37 fold enrichment (6-mer frequency, TF over GST control) with ELK1; 1.26 fold enrichment (6-mer frequency, TF over GST control) with GABPA; 1.19 fold enrichment (6-mer frequency, TF over GST control) with ERG; 1.25 fold enrichment (6-mer frequency, TF over GST control) with ELF1; 1.26 fold enrichment (6-mer frequency, TF over GST control) in the test with EHF. Also, the binding signal with SPI1 was 1.17 fold enrichment (6-mer frequency, TF over GST control); with SPIB, 1.26 fold enrichment (6-mer frequency, TF over GST control); with ELK3 it was 1.19 fold enrichment (6-mer frequency, TF over GST control).

Take AAAACT: the binding signal in the test with FLI1 is 1.23 fold enrichment (6-mer frequency, TF over GST control); in the test with ELK1 it was 1.16 fold enrichment (6-mer frequency, TF over GST control); with GABPA, 1.15 fold enrichment (6-mer frequency, TF over GST control); with ERG, 1.17 fold enrichment (6-mer frequency, TF over GST control); with ELF1 it was 1.25 fold enrichment (6-mer frequency, TF over GST control); with EHF, 1.24 fold enrichment (6-mer frequency, TF over GST control). In addition, the binding signal was 1.17 fold enrichment (6-mer frequency, TF over GST control) with SPI1; 1.23 fold enrichment (6-mer frequency, TF over GST control) in the test with SPIB; 1.19 fold enrichment (6-mer frequency, TF over GST control) with ELK3.

In the case of GGTATT, the binding signal was 1.2 fold enrichment (6-mer frequency, TF over GST control) with FLI1; 1.17 fold enrichment (6-mer frequency, TF over GST control) with ELK1; 1.23 fold enrichment (6-mer frequency, TF over GST control) with GABPA; 1.24 fold enrichment (6-mer frequency, TF over GST control) with ERG; 1.18 fold enrichment (6-mer frequency, TF over GST control) with ELF1; 1.19 fold enrichment (6-mer frequency, TF over GST control) with EHF. Further, the binding signal in the test with SPI1 is 1.16 fold enrichment (6-mer frequency, TF over GST control); in the test with SPIB it was 1.2 fold enrichment (6-mer frequency, TF over GST control); with ELK3 it was 1.15 fold enrichment (6-mer frequency, TF over GST control).

On to GCTACT, for which the binding signal in the test with FLI1 was 1.37 fold enrichment (6-mer frequency, TF over GST control); with ELK1, 1.25 fold enrichment (6-mer frequency, TF over GST control); with GABPA, 1.32 fold enrichment (6-mer frequency, TF over GST control); with ERG, 1.38 fold enrichment (6-mer frequency, TF over GST control); in the test with ELF1, 1.35 fold enrichment (6-mer frequency, TF over GST control); with EHF, 1.33 fold enrichment (6-mer frequency, TF over GST control). Further, the binding signal with SPI1 was 1.27 fold enrichment (6-mer frequency, TF over GST control); with SPIB, 1.23 fold enrichment (6-mer frequency, TF over GST control); with ELK3, 1.29 fold enrichment (6-mer frequency, TF over GST control).
